Test systems include DU-145 prostate; MALME-3M melanoma; MDA-MB-231 breast; RXF 393 renal; SF-268 CNS; SF-295 CNS; UACC-257 melanoma; K-562 leukemia; SF-539 CNS; M14 melanoma.
Holding throughout (test): NCI-60 one-dose screen, 48 h (100 = growth as untreated, 0 = no growth, -100 = all killed)
Common to all, as to conditions: 10 µM

This is part of a sample that, as a whole, favours compounds with a hit. Of some 83,000 tested, about 20% had one in any assay.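 Plates (96-well) were seeded with cells, treated with compound at one concentration, and incubated for 48 hours before percent growth was determined.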 A number with no mark means an inactive call. The source made the active and inactive calls. Rule for the calls: active = growth percent below 10; inactive = the rest.

The record followed here is PubChem BioAssay (NCI).

Take `COc1ccc(C(=O)CC(CC(=O)c2ccc(OC)cc2)c2c(C)nn(-c3ccccc3)c2Cl)cc1`: the growth with DU-145 prostate is 110%; in the experiment on MALME-3M melanoma, 92.4%; in the experiment with MDA-MB-231 breast it was 90.9%; with RXF 393 renal, 98.4%; with SF-268 CNS, 101%; with SF-295 CNS it was 92.2%. In the experiment on UACC-257 melanoma, the growth is 118%.
For `O=C(COc1cccc(/C=C2\CSc3ccc(Cl)cc3C2=O)c1)c1ccc(Cl)cc1`, the growth in the experiment with K-562 leukemia is 17.3%; in the experiment on MDA-MB-231 breast, 32%; in the experiment with SF-268 CNS it was 88.2%; in the experiment with SF-295 CNS, 81.2%; in the experiment on SF-539 CNS, 80.3%; in the experiment with UACC-257 melanoma it was 84.6%. For the same compound, in the experiment on M14 melanoma, the growth is 94.7%.
`CCC(=O)OC1CCC2C3CCC(=O)OC3C(C)(CCC(=O)O)CC12C` (stereo not drawn): the growth is 2.12% (active) in the experiment on K-562 leukemia; 19.6% with MDA-MB-231 breast; 50.1% in the experiment with SF-268 CNS; -18.6% (active) with SF-295 CNS; 5.18% (active) in the experiment on SF-539 CNS; 55.7% with UACC-257 melanoma.
Consider `Nc1cc(-c2ccc(Cl)cc2)nn1-c1nc2ccccc2nc1Cc1ccccc1`, for which the growth in the experiment on MALME-3M melanoma was 101%; in the experiment on MDA-MB-231 breast, 75.1%; in the experiment with RXF 393 renal, 78.7%; with SF-539 CNS, 99.5%; with UACC-257 melanoma, 101%; in the experiment on M14 melanoma, 89.6%.
For `Cc1cn(-c2cc(F)cc(NC(=O)c3ccc(C)c(Nc4nccc(-c5cccnc5)n4)c3)c2)cn1`, the growth in the experiment with DU-145 prostate is 65.4%; in the experiment with MDA-MB-231 breast it was 6.14% (active); in the experiment with RXF 393 renal, -1.37% (active); with SF-268 CNS it was 67.3%; in the experiment with SF-539 CNS, -39.8% (active); with UACC-257 melanoma, 23.1%.
`CC(=O)OC1CC2C(C)(C)CCC[C@]2(C)C2=C1C(O)=C(C(C)C)C(=O)C2=O` (stereo partly drawn): the growth was -62.7% (active) in the experiment on DU-145 prostate; -17.8% (active) in the experiment with MDA-MB-231 breast; -59.8% (active) with RXF 393 renal; 15.7% in the experiment on SF-268 CNS; -53.1% (active) in the experiment on SF-295 CNS; -7.95% (active) in the experiment with SF-539 CNS. For the same compound, the growth was -12% (active) in the experiment on UACC-257 melanoma and -43% (active) in the experiment with M14 melanoma.
On to `CC1C(=NC(=O)c2cnccn2)C(C)C(c2ccc(Cl)cc2)NC1c1ccncc1` (stereo not drawn), for which the growth in the experiment on DU-145 prostate is 114%; in the experiment with MDA-MB-231 breast, 97%; with RXF 393 renal, 100%; with SF-268 CNS, 108%; in the experiment on SF-295 CNS, 117%; in the experiment on SF-539 CNS, 86.1%. In addition, in the experiment with UACC-257 melanoma, the growth is 94.3%.
Turning to `CN(C)c1ncnc2c1nnn2C1OC(CO)C(O)C1O` (stereo not drawn), the growth in the experiment on DU-145 prostate is 15.9%; in the experiment with MALME-3M melanoma, -10.4% (active); with MDA-MB-231 breast, 36.5%; with RXF 393 renal it was -2.59% (active); with SF-268 CNS it was 24.9%; with SF-295 CNS, 6.4% (active). Also, the growth in the experiment with SF-539 CNS was -2.72% (active); in the experiment with UACC-257 melanoma, 11.8%; in the experiment on M14 melanoma, -13.2% (active).
As to `CN(C)CCCN1c2ccccc2CCc2ccc(Cl)cc21`, the growth in the experiment with DU-145 prostate was 87.1%; in the experiment on MALME-3M melanoma it was 36.7%; in the experiment with MDA-MB-231 breast, 15.8%; in the experiment on RXF 393 renal, 28.3%; in the experiment on SF-268 CNS, 59.4%; in the experiment on SF-295 CNS it was 75.6%. Besides, the values for the growth in the experiment on SF-539 CNS, with UACC-257 melanoma and in the experiment with M14 melanoma were 83.5%, -11.9% (active) and 7.07% (active), respectively.
As to `Cc1c(C(N)=O)sc2c1c(=O)n(Cc1ccccc1)c1nnc(-c3ccc(Br)cc3)n21`, the growth was 31.7% in the experiment with DU-145 prostate; 18.8% in the experiment with MDA-MB-231 breast; 15.9% with RXF 393 renal; 29.4% in the experiment with SF-268 CNS; 15.8% with SF-295 CNS; 13.1% with SF-539 CNS. In addition, the results for the growth in the experiment on UACC-257 melanoma and with M14 melanoma were -0.619% (active) and -22.5% (active), respectively.
Turning to `O=C1c2c(c(=O)[nH]c3ccccc23)CCN1Cc1ccccc1`, the growth was 122% in the experiment with DU-145 prostate; 98.4% in the experiment with MDA-MB-231 breast; 111% with RXF 393 renal; 110% in the experiment with SF-268 CNS; 104% with SF-295 CNS; 90.4% with SF-539 CNS. Moreover, the growth with UACC-257 melanoma is 104%; in the experiment on M14 melanoma, 102%.
On to `COc1ccc(C(=O)COc2cccc(/C=C3\Cc4ccccc4C3=O)c2)cc1`, for which the growth in the experiment on K-562 leukemia was 80.5%; with MDA-MB-231 breast, 66.5%; in the experiment on SF-268 CNS, 77.2%; with SF-295 CNS, 87.1%; in the experiment with SF-539 CNS, 75.9%; with UACC-257 melanoma, 83.5%. Also, in the experiment on M14 melanoma, the growth is 81.2%.
For the compound `COc1ccc(Cl)cc1Nc1nc(C(F)(F)F)ccc1C(=O)N/N=C/c1ccc(Cl)cc1`, the growth was 28.6% in the experiment on K-562 leukemia; 30.5% with MDA-MB-231 breast; 37.2% in the experiment with SF-268 CNS; 18.5% in the experiment with SF-295 CNS; 34% in the experiment with SF-539 CNS; 43.3% in the experiment with UACC-257 melanoma. Further, the growth in the experiment with M14 melanoma was 57.3%.
For the compound `CCOC(=O)/C(=C(\C)N)C1CC(=O)NC1=O` (stereo not drawn), the growth in the experiment with K-562 leukemia was 83.6%; with MALME-3M melanoma it was 111%; in the experiment with MDA-MB-231 breast it was 112%; with RXF 393 renal, 102%; in the experiment with SF-268 CNS, 108%; in the experiment with SF-295 CNS it was 101%. For the same compound, the growth in the experiment on SF-539 CNS was 105%; in the experiment on UACC-257 melanoma, 101%; in the experiment on M14 melanoma it was 97.2%.
With `COc1ccc(Cc2cnc(N)nc2N)cc1OC`, the growth is 114% in the experiment with DU-145 prostate; 113% in the experiment on MALME-3M melanoma; 95.3% in the experiment on MDA-MB-231 breast; 105% in the experiment with RXF 393 renal; 106% with SF-268 CNS; 96.2% in the experiment with SF-295 CNS. Further, the growth is 107% in the experiment with SF-539 CNS, 100% in the experiment with UACC-257 melanoma and 108% with M14 melanoma.
